Tgondii IFNg: T. gondii growth inhibition with IFN-gamma, primary screen, cell-based; hit rate 3.8% among 69,000; activity change, negative = inhibition, % (no concentration beside the values); Toxoplasma gondii growth in IFN-gamma-treated host cells; stronger effect = lower value; in the data active means activity change below about -70%, passing the limit was not always enough;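 further: host cells are HeLa cells infected with Toxoplasma gondii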
Hits are given with their value; n = inactive; ! = repeats disagree. Only a selection was taken, and hits are over-represented in it overall.

SMILES | Tgondii IFNg
COCCN(CCOC)C(=O)c1ccc2ccc(N3CCC(C)CC3)n2c1 | -88.3
CCOc1ccccc1NC(=O)c1c(O)c2cccnc2n(-c2ccc(F)cc2)c1=O | n
CN(C)C(=O)COCC1CN(Cc2ccoc2)Cc2nnn(C)c21 (stereo not given) | n
COc1ccc(CC(=O)N2CCC3(CC2)CC(N2CCCC2)CO3)cc1 (stereo not given) | n
Cc1oc(-c2ccccc2Cl)nc1CN1C(=O)C(O)(c2ccccc2)c2ccccc21 (stereo not given) | -96
Cn1cnc2c1c(=O)n(Cc1ccc(-c3nnc(N)s3)cc1)c(=O)n2C | n
O=C(NCc1nnc(-c2ccncc2)o1)c1ccccc1 | n
CNc1cc(-c2ccccc2OCCn2ccnc2)c2cc[nH]c2n1 | n
CN1CCOCC2(CCCN(C(=O)Cc3ccsc3)C2)C1 (stereo not given) | n
CCC1CN(Cc2ccc(OCc3ccccn3)cc2)CCN1C(C)C (stereo not given) | n
Cc1nc(-c2cccc(F)c2)sc1CCNC(=O)C1CCCCC1 | n
COCCn1cc2c(n1)C(CNCc1ccc(C)o1)OCC2 (stereo not given) | n
Cc1c(Cc2c(Cl)cccc2Cl)c(=O)oc2cc(O)ccc12 | -70.8
CCOC(=O)c1nn(Cc2ccccc2)c2c1CN(C(=O)Cn1nc3ccccc3n1)CC2 | n
O=C(NCCc1csc(C2CCN(C(=O)c3ccccc3)CC2)n1)C1CC1 | n
CCN1c2cc(C)ccc2-n2cccc2C12CCN(S(=O)(=O)c1cccc(Cl)c1)CC2 | -84
COc1cccc(CN(C(=O)c2ccc(C)cc2)C2(C(=O)NCc3ccccc3)CCN(C(C)=O)CC2)c1OC | -93.4
CCOc1ccc(-c2nc(CN(c3ccccc3)S(=O)(=O)c3ccccc3)c(C)o2)cc1 | n
Cc1cnn(Cc2nc(-c3ccc(NC(=O)c4cccs4)cc3)oc2C)c1 | -75.8
CCN1c2ccccc2-n2cccc2C12CCN(C(=O)Nc1cccc(Cl)c1C)CC2 | n
Cc1ccc(NC(=O)c2c(O)c3cccnc3[nH]c2=O)cc1 | n
COc1cccc(NC(=O)C2Cn3ccnc3C3(CCN(C(=O)C4CCC4)CC3)O2)c1 (stereo not given) | n
O=C(NC(=S)Nc1cccnc1)c1ccccc1 | n
COc1ccc(-n2ccnc2C2CC(=O)Nc3cc4[nH]ncc4cc32)cc1 (stereo not given) | n
Cc1ccc(C(C)(C)NC(=O)[C@H](Cc2ccccc2)N(C)C)cc1 | n
SMILES | Tgondii IFNg
O=C(NCCc1cccs1)[C@H]1CO[C@@H]2CCNC[C@@H]2C1 | n
COc1ccc(C(=O)N2CCC3(CC2)OC(C(=O)Nc2cccnc2)Cn2ccnc23)cc1 (stereo not given) | n
COc1ccc(N2CC3(CCN(C(=O)COc4ccccc4)C3)CC2=O)cc1 (stereo not given) | n
COc1ccc(-c2cc(=O)c3c(O)cc(O)cc3o2)cc1O | n
Cc1nc(-c2ccccc2)sc1C(=O)Nc1c(C)nc2ccc(Cl)cn2c1=O | n
COc1ccc(Cl)cc1S(=O)(=O)N1CCC2(CC1)Nc1cc(C)ccc1-n1cccc12 | n
Nc1cc2ncnc(Nc3cccc(Br)c3)c2cc1N | n
CCN1C(=O)CCc2cc(NS(=O)(=O)Cc3cccc(Cl)c3)ccc21 | n
COc1ccc(S(=O)(=O)N(C)C[C@@H]2OCCCC[C@@H](C)Oc3ccc(NC(=O)Cc4ccccc4)cc3C(=O)N([C@H](C)CO)C[C@@H]2C)cc1 | n
CC(C)CN1C(=O)C2(NCCc3c2[nH]c2ccccc32)c2ccccc21 (stereo not given) | n
Cc1nc(-c2ccc(F)cc2)sc1CCNC(=O)c1c(F)cccc1Cl | n
Oc1ccc(O)c(Cc2nc3ccccc3s2)c1 | -93
COCCN1CCN(CCn2cccn2)c2nc(C)ccc2C1 | n
Cc1nc(-c2ccc(F)cc2)sc1CCNC(=O)c1ccccc1F | n
Cc1cc(OCc2nc3ccccc3[nH]2)ccc1C(C)C | -87
CCc1nnc(-c2ccc(OC)c(NC(=O)C(c3ccccc3)N3CCCCC3)c2)o1 (stereo not given) | n
CCCS(=O)(=O)N1CCC2OCCCC2(COCC2CC2)C1 (stereo not given) | n
Cc1nc(N(C)C)nc2c1COCC21CCN(c2ncc(F)cn2)C1 (stereo not given) | n
COc1ccc(C[C@@H]2CN(C)CC[C@H]2OCC(=O)N2CCCC2)cc1 | n
Cc1cc(C)c(S(=O)(=O)N2CCC3(CC2)Nc2cc(F)ccc2-n2cccc23)c(C)c1 | n
Cc1cc(C(=O)Nc2ccc3c(c2)C(=O)N(C)[C@@H]2CC[C@@H](CC(=O)O)O[C@H]2CO3)no1 | n
O=C(Cc1cccs1)N1CCc2c([nH]c3ccccc23)C1c1ccc(F)cc1 (stereo not given) | n
COCc1cncc2c1CCN(C(=O)c1ccncc1)C2 | -98
O=S(=O)(c1ccc2c(c1)CCCC2)N1CCC2(CC1)NCCN=C2NCc1ccc(Cl)cc1 | n

Source: PubChem (Broad Institute)
